# Results filed as inconclusive are left out. A number with no mark means an inactive call. The source made the active and inactive calls. Calls follow the shape of the dose curve; as a rule, active = well fitted inhibition curve with a large enough effect; inconclusive = small, poorly fitted or top-dose-only effect; inactive = no such curve, though single readings can be large or run the other way.
# Test: qHTS for Inhibitors of the Aldehyde Dehydrogenase Family (ALDH1A2, ALDH1A3, ALDH2, ALDH3A1) (AID 2061307); also: nearly all actives have a fitted effect of over 50% in size; as to Potency: test system not described further here
# Conditions: ALDH inhibition qHTS; series mostly up to 50.3 µM; activity change, negative = inhibition: at the top concentration
# % is scaled to controls: 0 for no effect and ±100 for the full control effect; potency is read from the fitted curve at half-maximal effect.
Structure (SMILES),"activity change, negative = inhibition",Potency
Cc1ccc2c(=O)cc(C(=O)Nc3cccc(C(F)(F)F)c3)oc2c1C,-11.4% [at 34.4 µM],–
O=C(Nc1ccccn1)c1cccs1,12.5%,–
Cc1ccc(OCCCn2c(CCN)nc3ccccc32)cc1,31.3%,–
CSCc1cccc(C(=O)Nc2cccnc2)c1,-17.7% [at 34.4 µM],–
O=C(Nc1cccc(-c2ccc(N3CCOCC3)nn2)c1)Nc1ccccc1C(F)(F)F,-15.6% [at 34.4 µM],–
CCS(=O)(=O)c1nc(-c2ccc(Cl)cc2)cc(C(F)(F)F)n1,–,4.47 µM (active)
O=C(Nc1nc2ccccc2c(=O)s1)c1ccc(F)cc1Cl,-24%,–
Cc1cn(-c2cc(NC(=O)c3ccc(C)c(N)c3)cc(C(F)(F)F)c2)cn1,19.3%,–
O=C(N/N=C/c1ccc(Br)o1)c1ccccc1,-9.38%,–
Oc1ccccc1NCC(O)Cn1ccc2ccccc21 (centres undefined),-17.6%,–
COc1ccc(Cl)cc1Nc1cc(C)nc2nc(-c3ccccc3C)nn12,-49.2% [at 34.4 µM],–
O=C(CSc1nc2ncccc2c(=O)n1-c1ccccc1)Nc1ccccc1,3.76%,–
Fc1cccc(F)c1CNCc1cccnc1-n1cccn1,–,3.98 µM (active)
CCOC(=O)COc1ccc2c(c1)c(C(=O)c1ccccc1)c(C)n2-c1ccc(OC)cc1,3.44% [at 34.4 µM],–
Cc1cccc(NC(=O)C2CC(=O)N(c3ccc(S(=O)(=O)N(C)C)cc3)C2)n1 (centres undefined),-6.51%,–
Cc1cc(=O)n2[nH]c(NC(=O)c3ccccc3)nc2n1,-36%,–
COc1ccc(NC(=O)c2ccc(N3CCOCC3)nc2)cc1,-43.3% [at 34.4 µM],–
CC(Sc1nc2c(cnn2C2COC2)c(=O)n1-c1ccccc1)c1ccccc1 (centres undefined),2.05% [at 34.4 µM],–
Cc1c2c(=O)n(-c3ccccc3)[nH]c2cc(=O)n1Cc1ccccn1,-29%,–

# Reference: PubChem BioAssay (NCATS)
